Measurements reported in the supplement of paper PMC8975748.
Where a name gives a salt, the structure may show the parent alone.

test system: Saccharomyces cerevisiae BY4741 SeMeCo community; experiment: z-score of subpopulation abundance vs DMSO median, subpopulation auxotrophic for UM; higher = larger share of this subpopulation than in DMSO controls; conditions: 10 µM; 24 h; SM minimal medium; subpopulation (auxotrophy): UM
In short: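 Cells of a Saccharomyces cerevisiae BY4741 community, carrying four plasmids that each restored one auxotrophy and encoded a distinct fluorescent protein, were pre-grown overnight to OD600 1.0 and diluted to 0.3. A 70 µl volume was added to 384-well plates acoustically predosed with library drugs (10 µM final) and grown 24 h in minimal SM medium. After paraformaldehyde fixation, automated confocal microscopy was used, with single-auxotroph fluorescent strains for thresholds and autofluorescence correction. The abundance of each subpopulation was scored as a z-score against the vehicle-well median.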

Compound | z-score of subpopulation abundance
CCCCOc1cc(C(=O)NCCN(CC)CC)c2ccccc2n1 [Dibucaine HCl] | 0.1
Clc1ccc(CSC(Cn2ccnc2)c2ccc(Cl)cc2Cl)cc1 (stereo unspecified) [Sulconazole Nitrate] | 5.19
COc1ccc(C2CNC(=O)C2)cc1OC1CCCC1 (stereo unspecified) [Rolipram] | -0.35
C[C@]12CC[C@@H]3c4ccc(O)cc4CC[C@H]3[C@@H]1CC[C@@H]2OC(=O)CCC1CCCC1 [Estradiol Cypionate] | 0.45
C[C@@H](NCCCc1cccc(C(F)(F)F)c1)c1cccc2ccccc12 [Cinacalcet HCl] | -0.3
Cc1cc(/C=C/c2ccc3cc(N(C)C)ccc3[n+]2C)c(C)n1-c1ccccc1 [pyrvinium] | 1.08
CC(C)Cc1ccc(C(C)C(=O)O)cc1 (stereo unspecified) [Ibuprofen Lysine] | -4.66
O=C(Cn1cnnn1)N[C@@H]1C(=O)N2C(C(=O)O)=C(CSc3nncs3)CS[C@H]12 [Ceftezole sodium] | 0.35
CC[N+](C)(C)c1cccc(O)c1 [Edrophonium chloride] | 0.7
Nc1ccc(S(N)(=O)=O)cc1 [Sulfanilamide] | 0.11
CCCN(CCC)CCc1cccc2c1CC(=O)N2 [Ropinirole HCl] | 0.06
CN(C)CCCC1(c2ccc(F)cc2)OCc2cc(C#N)ccc21 (stereo unspecified) [Citalopram HBr] | 0.83
CN1CCCN=C1/C=C/c1cccs1 [Pyrantel Pamoate] | -1.25
CN(C)CCC[C@@]1(c2ccc(F)cc2)OCc2cc(C#N)ccc21 [Escitalopram Oxalate] | -0.53
CCCCCC(=O)O[C@]1(C(C)=O)CC[C@H]2[C@@H]3CCC4=CC(=O)CC[C@]4(C)[C@H]3CC[C@@]21C [Hydroxyprogesterone caproate] | 0.42
C[C@]12CCC(=O)C=C1[C@@H]1C[C@@H]1[C@H]1[C@@H]3[C@@H]4C[C@@H]4[C@@]4(CCC(=O)O4)[C@@]3(C)CC[C@@H]12 [Drospirenone] | -0.14
CC[C@H]1OC(=O)[C@H](C)[C@@H](O[C@H]2C[C@@](C)(OC)[C@@H](O)[C@H](C)O2)[C@H](C)[C@@H](O[C@@H]2O[C@H](C)C[C@H](N(C)C)[C@H]2O)[C@](C)(O)C[C@@H](C)/C(=N\OCOCCOC)[C@H](C)[C@@H](O)[C@]1(C)O [Roxithromycin] | 0.31
CCC(C)(C)c1ccc(CC(C)CN2C[C@@H](C)O[C@@H](C)C2)cc1 (stereo partly specified) [Amorolfine HCl] | 10

Compound | z-score of subpopulation abundance
CC(=O)N[C@H]1[C@H]([C@H](O)[C@H](O)CO)OC(C(=O)O)=C[C@@H]1NC(=N)N [Zanamivir] | -0.2
CCOc1cc(N)c([N+](=O)[O-])cc1C(=O)NC1CCN(CC2CC=CCC2)CC1 (stereo unspecified) [Cinitapride Hydrogen Tartrate] | 1.35
CCC(=O)c1c(O)cc(O)cc1O [Flopropione] | 0.25
CCCCCNC(=N)N/N=C/c1c[nH]c2ccc(OC)cc12 [Tegaserod Maleate] | -0.55
CC(C)c1c(C(=O)Nc2ccccc2)c(-c2ccccc2)c(-c2ccc(F)cc2)n1CC[C@@H](O)C[C@@H](O)CC(=O)O [Atorvastatin] | 1.48
COc1ccc(C(C)=O)c(O)c1 [Paeonol] | 0.01
Cc1cc(NS(=O)(=O)c2ccc(N)cc2)no1 [Sulfamethoxazole sodium] | 1.33
NC12CC3CC(CC(C3)C1)C2 [Amantadine] | 0.12
COC(=O)C1=C(C)NC(C)=C(C(=O)OC(C)(C)CN(C)CCC(c2ccccc2)c2ccccc2)C1c1cccc([N+](=O)[O-])c1 (stereo unspecified) [Lercanidipine] | -0.89
NC1CCN(c2nc3c(cc2F)c(=O)c(C(=O)O)cn3-c2ccc(F)cc2F)C1 (stereo unspecified) [Tosufloxacin p-Toluenesulfonate Hydrate] | -0.74
CC1(C)S[C@@H]2[C@H](NC(=O)[C@H](N)c3ccc(O)cc3)C(=O)N2[C@H]1C(=O)O [Amoxicillin] | 0.46
CCC1=C(C)CN(C(=O)NCCc2ccc(S(=O)(=O)NC(=O)N[C@H]3CC[C@H](C)CC3)cc2)C1=O [Glimepiride] | 0.19
Clc1ccc(CCC(Cn2ccnc2)Sc2c(Cl)cccc2Cl)cc1 (stereo unspecified) [Butoconazole] | 0.29
Cc1ccc(Sc2ccccc2N2CCNCC2)c(C)c1 [Vortioxetine] | 0.26
CN(Cc1cnc2nc(N)nc(N)c2n1)c1ccc(C(=O)N[C@@H](CCC(=O)O)C(=O)O)cc1 [Methotrexate disodium] | -5.52
Clc1ccc(CCC(Cn2ccnc2)Sc2c(Cl)cccc2Cl)cc1 (stereo unspecified) [Butoconazole nitrate] | 0.67
CN(Cc1cnc2nc(N)nc(N)c2n1)c1ccc(C(=O)N[C@@H](CCC(=O)O)C(=O)O)cc1 [Methotrexate] | -4.22
COC(=O)C1=C(C)NC(C)=C(C(=O)OC)C1c1ccccc1[N+](=O)[O-] [Nifedipine] | 0.26
